# Measured values: PubChem BioAssay (NCI)
# This is part of a sample that, as a whole, favours compounds with a hit. Of some 83,000 tested, about 20% had one in any assay.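 Method: cells in 96-well plates; compound added at one concentration; 48 h incubation; percent growth measured; values under 10 scored active.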 A number with no mark means an inactive call. Calls of active or inactive are those of the source.
# Columns and labels:
# Test in all cases: NCI-60 one-dose screen, 48 h (100 = growth as untreated, 0 = no growth, -100 = all killed)
# Conditions in all cases: 10 µM unless noted
# SR leukemia = test system: SR leukemia
# RPMI-8226 leukemia = test system: RPMI-8226 leukemia
# OVCAR-8 ovarian = test system: OVCAR-8 ovarian
# OVCAR-5 ovarian = test system: OVCAR-5 ovarian
# OVCAR-4 ovarian = test system: OVCAR-4 ovarian
# SK-OV-3 ovarian = test system: SK-OV-3 ovarian
# IGROV1 ovarian = test system: IGROV1 ovarian
# OVCAR-3 ovarian = test system: OVCAR-3 ovarian
# HS 578T breast = test system: HS 578T breast
# NCI/ADR-RES ovarian = test system: NCI/ADR-RES ovarian
# T-47D breast = test system: T-47D breast
# BT-549 breast = test system: BT-549 breast
# MDA-MB-435 melanoma = test system: MDA-MB-435 melanoma
# SW-620 colon = test system: SW-620 colon
# MCF7 breast = test system: MCF7 breast
# HCT-116 colon = test system: HCT-116 colon
# HCC-2998 colon = test system: HCC-2998 colon
# KM12 colon = test system: KM12 colon
# MDA-MB-468 breast = test system: MDA-MB-468 breast
SMILES,growth (SR leukemia),growth (RPMI-8226 leukemia),growth (OVCAR-8 ovarian),growth (OVCAR-5 ovarian),growth (OVCAR-4 ovarian),growth (SK-OV-3 ovarian),growth (IGROV1 ovarian),growth (OVCAR-3 ovarian),growth (HS 578T breast),growth (NCI/ADR-RES ovarian),growth (T-47D breast),growth (BT-549 breast),growth (MDA-MB-435 melanoma),growth (SW-620 colon),growth (MCF7 breast),growth (HCT-116 colon),growth (HCC-2998 colon),growth (KM12 colon),growth (MDA-MB-468 breast)
CC1(C)CC[C@]2(C(=O)O)CC[C@]3(C)C(=CCC4[C@@]5(C)C[C@@H](O)[C@@H]6OC(c7ccc(F)cc7)OC[C@@]6(C)C5CC[C@]43C)C2C1 (stereo partly specified),7.73% (active),9.02% (active),29.3%,63.4%,44%,85.7%,43.4%,24%,48.1%,30.2%,33.3%,26%,48.9%,23.7%,12.8%,8.81% (active),18.1%,12.3%,13.7%
COc1ccc(/C=C/c2nc3ccccc3c(=O)n2CC(=O)Nc2ccc(OC)cc2)cc1,79.5%,76.4%,59.1%,95.6%,9.1% (active),79.3%,94.2%,62.5%,56.2%,75.7%,66.4%,72.5%,96.4%,84.4%,–,32.1%,95.6%,79.6%,91.1%
Cn1cc(-c2cc3nc(-c4cn(C)c5ncccc45)cc(N)n3n2)c2cc(Cl)ccc21,-54.7% (active),-13.9% (active),-41.4% (active),0.37% (active),-16.5% (active),-67.7% (active),-82.7% (active),-75% (active),-29.7% (active),-43.6% (active),-70.9% (active),-94.6% (active),-81.1% (active),-86.3% (active),–,-94.4% (active),-97.8% (active),-37.2% (active),-95.5% (active)
C=C1CC[C@@H]2[C@]3(C)COC(c4cn[nH]c4-c4ccc(F)cc4)O[C@@H]3CC[C@@]2(C)[C@@H]1C/C=C1/C(=O)OCC1O (stereo partly specified),9.73% (active),0.899% (active),1.2% (active),-42.2% (active),32.9%,46.6%,-31.1% (active),-68.6% (active),44.8%,-45.6% (active),11.6%,-93.4% (active),-62.2% (active),-60.7% (active),–,-88.9% (active),-95.3% (active),-44.3% (active),-82.4% (active)
COc1ccc(-c2ccnc(SCc3cc4cc(OC)ccc4[nH]c3=O)n2)cc1,4.47% (active),9.3% (active),33.3%,46.8%,43.3%,45.2%,33.3%,18.3%,28.2%,-11.4% (active),2.83% (active),-3.12% (active),1.18% (active),22.2%,–,11%,35%,24.2%,-26.3% (active)
Clc1ccc(-c2ccc(OCCCN3CCN(c4ccncc4)CC3)cc2)cc1,-21.2% (active),-9.75% (active),86.3%,96.5%,64.7%,58%,93.7%,67.4%,82.5%,49.7%,15.6%,75.4%,33.5%,-8.83% (active),-1.15% (active),-28.8% (active),21.2%,61.4%,-9.68% (active)
Clc1cccc(N/N=C/c2c[nH]c3ccc(Br)cc23)n1,-14% (active),1.81% (active),42%,14%,61%,25.3%,-33.2% (active),18.6%,32.9%,2.49% (active),22%,-6.46% (active),-0.779% (active),6.71% (active),–,8.25% (active),-9.69% (active),4.64% (active),-10.3% (active)
COc1cccc(/C=C/c2nc3ccccc3c(=O)n2CC(=O)Nc2ccc(Cl)cc2)c1,79.7%,88.3%,48.8%,73.5%,-11.4% (active),76.8%,77.3%,35.5%,32.8%,69.3%,6.29% (active),86.8%,95.4%,68.1%,–,38.4%,91%,77.8%,108%
CCOC(=O)c1ccc(Nc2nc(NN)nc(-c3ccc(OC)cc3)c2C#N)cc1,97.2%,92%,116%,104%,104%,119%,108%,107%,104%,113%,84.9%,116%,62.6%,104%,–,101%,81%,93.9%,119%
O=C(Cn1c(/C=C/c2ccccc2)nc2ccccc2c1=O)Nc1ccc(Cl)cc1,87.6%,86.8%,58.3%,68.7%,-22.4% (active),40.2%,67.7%,29.2%,37.8%,66.6%,-11.5% (active),89%,85.2%,72.1%,–,30.4%,99.2%,84.3%,57.3%
COc1ccc(-c2nc3cc(C)ccc3n2CC(=O)N=Nc2c(O)[nH]c3ccc(Br)cc23)cc1,2.47% (active),42%,-61.8% (active),-4.99% (active),-18.3% (active),35%,23.9%,14.9%,20.3%,-22% (active),-2.62% (active),-41.5% (active),2.16% (active),9.98% (active),–,-69.6% (active),22.7%,11.5%,-46.6% (active)
O=C(NN1C(=O)/C(=C/C=C/c2ccc([N+](=O)[O-])o2)SC1=S)c1ccccc1O,3.37% (active),-4.22% (active),-68.2% (active),-98.8% (active),-100% (active),-9.85% (active),-95.5% (active),-100% (active),-5.32% (active),-0.0269% (active),-59.4% (active),-91.3% (active),-89.7% (active),-69.5% (active),-49.7% (active),-68.5% (active),-97% (active),-83.5% (active),-75.4% (active)
Cn1cc(-c2cc3nc(-c4cn(C)c5ncccc45)cc(N)n3n2)c2ccccc21,-28.8% (active),-19.1% (active),10.2%,48.9%,3.01% (active),42.8%,0.888% (active),6.85% (active),-13% (active),31.2%,35.1%,-34.7% (active),29.7%,20.2%,–,-20% (active),5.15% (active),36.2%,-24.7% (active)
Cc1nc(Nc2ncc(C(=O)Nc3c(C)cccc3Cl)s2)cc(N2CCN(CCCNC(=O)COc3ccc(C4CCC(=O)NC4=O)cc3)CC2)n1 (stereo unspecified),20%,76.4%,34%,26.3%,85.8%,-17.9% (active),-45.2% (active),72%,-16% (active),106%,64.1%,68.5%,81%,118%,–,42.2%,114%,82%,–
Cc1cccc(Nc2nc3ccccc3nc2/C=C/c2ccc(F)cc2)c1,87.2%,91.8%,85.1%,101%,88.9%,105%,75.3%,108%,83.8%,91.1%,78.9%,99.2%,–,88.2%,60.9%,81%,94.2%,96.5%,90%
O=C(c1ccc(Cl)cc1)c1ccc(OCCCN2CCN(c3ccncc3)CC2)cc1,-32% (active),10.2%,75.7%,69%,47.3%,34.8%,67.3%,56.4%,53.7%,50%,29%,26.9%,–,19.5%,13.6%,17.4%,64.9%,57.9%,-16.8% (active)
Cc1cccc(NC(=O)CN2CCN(c3ncnc4c3cnn4-c3ccccc3)CC2)c1,55.9%,75.2%,96%,94.7%,91.4%,99.7%,83.9%,98.9%,88.2%,89.4%,72.1%,89.9%,93.4%,–,74.8%,58.6%,107%,90.4%,89.2%
C=C1CCC2C3(C)COC(c4ccccc4)OC3CCC2(C)C1CC(Sc1ccccc1)C1=CCOC1=O (stereo unspecified),8.04% (active),3.18% (active),12.9%,58.5%,50.4%,120%,58%,44%,94.1%,-22.7% (active),33.1%,-19% (active),–,14.8%,17%,4.36% (active),36.8%,47.5%,27.3%
Cc1cc2nc3c4ccccc4n(CCNCCN(C)C)c3nc2cc1C,-1.38% (active),-25.9% (active),24.2%,39.5%,33%,68.8%,20%,40.5%,44.9%,24.6%,52.2%,23.8%,8.22% (active),–,-28.8% (active),-57.8% (active),-56.7% (active),27.4%,-54.4% (active)
Cn1cc(-c2cc(N)n3nc(-c4c[nH]c5ccccc45)cc3n2)c2cc(Br)cnc21,-29.5% (active),-14.8% (active),-22.6% (active),-77.6% (active),5.89% (active),-34.6% (active),-41.9% (active),-66% (active),-17.5% (active),-44.6% (active),-56% (active),-87.8% (active),-79.3% (active),-69.1% (active),–,-90.7% (active),-94.3% (active),-60.9% (active),-88.5% (active)
CCCCCCCCOc1cccc(S(=O)(=O)Nc2ccc(C)cc2C(=O)O)c1,90%,64.5%,95.6%,114%,90.1%,108%,99.7%,102%,106%,97.6%,105%,115%,98.5%,–,89.8%,85.1%,119%,96.9%,81.8%
Cc1ccc(C(=O)C(c2c[nH]c3ccccc23)c2c[nH]c3ccccc23)cc1,-6.82% (active),-2.33% (active),44.2%,46.7%,43.7%,94%,35.8%,29.2%,83.2%,24.8%,45.7%,69.1%,19.4%,–,9.47% (active),-62.3% (active),4.87% (active),26.1%,26%
C/C(=N\N=C1/C(=O)Nc2ccccc21)c1ccc2c(c1)Nc1ccccc1S2,44.5%,38.7%,56%,83.7%,37.4%,101%,45.6%,34.9%,72.1%,59.4%,26.8%,43.9%,–,63.5%,22.2%,16.2%,75.7%,66.4%,–
CC(=O)c1cccc(NC(=O)CCC(=O)NS(=O)(=O)c2ccc(C)cc2)c1,99.3%,99.8%,106%,110%,118%,99.6%,115%,128%,111%,112%,106%,107%,112%,–,–,101%,117%,104%,122%
O=C(N1c2ccccc2Sc2ccccc21)n1ccc2cccnc21,12.1%,40.4%,88.1%,98.5%,65.6%,79.9%,72%,82%,70.7%,57.7%,27.7%,60.2%,19.7%,58.4%,–,34.9%,85.1%,49.2%,51.8%
S=C(NCCc1ccccc1)Nc1ccc(OCc2nc3ccccc3[nH]2)cc1,95.7%,101%,102%,105%,108%,99.4%,113%,112%,109%,110%,103%,109%,105%,–,95.3%,103%,114%,103%,99.5%
CN(C)CCn1c2ccccc2c2nc3cc4ccccc4cc3nc21,5.18% (active),14.4%,-46.8% (active),8% (active),48%,45.5%,-9.73% (active),46.6%,42.7%,-19.4% (active),45.3%,52.8%,-67% (active),–,-9.03% (active),-61.4% (active),-82.1% (active),4.87% (active),23.7%
